High-throughput results as filed in PubChem.
Pf Dd2 growth – blocks in vitro growth of P. falciparum Dd2; P. falciparum Dd2 growth, SYBR Green, 72 h; Potency, µM (series often up to 28.9 µM), without a hit: top-dose activity, negative = inhibition, hits mostly inhibitors; 120,000 compounds, 4.3% hits; AID 1347417; active = well fitted inhibition curve with a large enough effect;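 note: plate controls were DMSO vehicle for no effect and reference drug for full effect; nearly all actives have a fitted effect of over 65% in size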
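Infected erythrocytes (Dd2, 0.3% parasitemia, 2.5% hematocrit final) are added to compound in RPMI-1640/Albumax II medium, grown 72 h at 37C in low oxygen, then lysed with saponin/Triton-X containing SYBR Green and read by fluorescence.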
An asterisk follows results filed as active; i = inactive; ! = a repeat was not active; [ ] = remark or other dose. Only a selection was taken, and hits are over-represented in it overall. Potency is the fitted concentration of half-maximal effect.

SMILES | Pf Dd2 growth
Cn1nnnc1SCCNCc1ccc(F)cc1 | -15.2%
CCOc1cc(=O)n2c(c1C(=O)Nc1ccc(CC)cc1)CCCC2 | -3.8%
CCNC(=O)NCC1c2cc(OC)c(OC)cc2CCN1C(=O)Nc1ccccc1OC (centres undefined) | i
O=C(Nc1ccccc1)O[C@H]1COCCN(c2nc3ccccc3o2)C1 | -1.3%[44.1 µM]
Cc1nn(-c2ccc(C(F)(F)F)cc2)c(C)c1[C@@H]1C=C[C@@H](NC(=O)c2cccs2)C1 | 2.82µM*
O=C1NCc2ccccc2CC12CCN(Cc1ccccc1Cl)C2 (centres undefined) | -20.0%
COCCNC(=O)C(NC(=O)c1ccc(F)cc1)C1CCN(C(=O)c2ccccc2F)CC1 (centres undefined) | 9.8%
CC(C)CNC(=O)Nc1cccc(-c2ccc(N3CCC(C)CC3)nn2)c1 | -16.1%
CCc1cccc2c(C(CC(=O)N3CCCC3)c3cccc([N+](=O)[O-])c3)c[nH]c12 (centres undefined) | 7.94µM*
O=C(Cc1ccc(Cl)cc1)N1CCC(n2cc(-c3nc(-c4ccccc4)no3)nn2)C1 (centres undefined) | -16.5%
Cc1ccc(Cn2c3ccccc3c3cnn(CC(=O)Nc4cc(Cl)ccc4C)c(=O)c32)cc1 | 11.6%
Clc1ccc(-c2noc3ncnc(NCCCN4CCN(c5ccccc5)CC4)c23)cc1 | 11.2µM*
COc1ccc(-n2nc(C3CCCN(C(=O)C(C)(C)C)C3)[nH]c2=O)cc1 (centres undefined) | i
Cc1ccc(-c2ccc(C=O)cc2)cc1Cl | 7.6%[44.1 µM]
Cc1oc2ccc(O)c(CN3CCN(Cc4ccccc4)CC3)c2c1C(=O)Nc1cccc(Cl)c1C | 0.562µM*
O=C1CC(c2ccccc2)N(Cc2ccncc2)CCCN(C(=O)c2ccc3ncccc3c2)CCN1 (centres undefined) | 6.31µM*
Cc1noc(C)c1-c1cc(-c2cccc(N[S+](C)(=O)[O-])c2)cn2cncc12 | i
Cc1ccc2nc(Cl)c3cc(C(=O)N4CCCCC4C)sc3c2c1 (centres undefined) | -17.0%
c1cc(Cn2cncn2)cc(-n2ccnc2-c2cc3n(n2)CCCNC3)c1 | -0.8%
CCc1cccc2c(C(CC(=O)N3CCc4ccccc4C3)c3cccc4c3OCO4)c[nH]c12 (centres undefined) | 8.91µM*
CN(Cc1ccccc1)C(=O)C(=O)Nc1ccc2nc3n(c(=O)c2c1)CCCCC3 | i
Cn1ccnc1CN1CCN2C(=O)N(c3ccccn3)C[C@H]2C1 | -12.3%[44.1 µM]
O=C(Cc1ccc(Cl)cc1)N1CCC(c2n[nH]c(=O)n2-c2ccccc2)CC1 | i
O=C(NCc1ccc(F)cc1)c1ccc2c(c1)N(Cc1ccc(F)cc1Cl)C(=O)CS2 | i
COc1ccc(Cl)cc1NC(=O)Cn1nc2c(cc1=O)CCCCC2 | 6.6%
SMILES | Pf Dd2 growth
COc1ccc(-c2cn3cc(C(=O)NCC(N)=O)nc3c(=O)n2CC2CC2)c(F)c1 | -27.7%
COc1ccc(-n2nc(C3CCCN(C(=O)Cc4cccc(Cl)c4)C3)[nH]c2=O)cc1 (centres undefined) | -23.5%
CCOc1ccccc1CN1CCN(S(=O)(=O)c2ccccc2)CC1 | 11.9%
COc1ccccc1Cn1c(CNS(=O)(=O)c2c(C)cc(C)cc2C)nc2cccnc21 | 12.6µM*
COCCn1ncc(N2CCC(NC(=O)COc3ccc(F)cc3)CC2)cc1=O | i
COC(=O)c1ccc(NC(=O)C(C)Sc2nc(=O)cc(N)n2CCc2ccccc2)cc1 (centres undefined) | 11.2µM*
CN1CCN(C(=O)N2CCn3nc(CN4CCC(CO)CC4)cc3C2)CC1 | -0.6%
O=C(NCc1cccnc1)[C@@H]1C[C@@H](O)CN1C1CCN(C(=O)c2cc3ccccc3[nH]2)CC1 | i
Cc1cc(CNC(=O)c2ccc(S(N)(=O)=O)cc2)c2[nH]c(C)c(C)c2c1 | -14.2%
Cc1cnc(C2CCOCC2)n1C1CCCNC1 (centres undefined) | -5.2%
COc1ccccc1CN1CCC(N2Cc3cnc(C)n3C2=O)CC1 | i
CCc1cccc(C)c1Nc1c(-c2ccc(N(C)C)cc2)nc2cnccn12 | -22.0%
O=C(NCc1cccc(Cl)c1)c1ccc(NC(=O)N2CC3CCCN3c3ccccc32)cc1 (centres undefined) | 8.91µM*
O=C(CC1CCCN(c2cnn(CC3CC3)c(=O)c2)C1)NCCN1CCCCC1 (centres undefined) | -4.5%
CS(=O)(=O)N1CCC2(CC1)NCCc1c2[nH]c2ccccc12 | i
O=C(c1ccn[nH]1)N1CC(F)(F)C[C@H]1c1nc(C2CC2)no1 | 19.0%
CC(C)NC(=O)N1Cc2ccccc2OC2(CCN(C(=O)CCC(=O)O)CC2)C1 | 83.2%
Cc1noc([C@@H]2C[C@H](NS(=O)(=O)c3cccc4cccnc34)CN2C)n1 | -5.1%[44.1 µM]
COCCN1C(=O)c2cccn2CC1CNC(=O)NCc1ccccc1 (centres undefined) | -1.4%
CC(C)C[C@@H]1N[C@H](C(=O)N2CCN(C)CC2)Cc2cn(Cc3cccnc3)c3cccc1c23 | -8.3%
COCCN1CCNc2cc(Nc3cccc(OC)c3)ncc2C1 | i
CC1=C(c2ccc(Cl)cc2)S(=O)(=O)N=C1N1CCN(c2cccc(C)c2C)CC1 | -13.8%
Cn1nc(C2CCN(C(=O)C3CCC3)CC2)c2c1CCOC2 | i[5.79 µM]
CN1C(=O)[C@H]2CN(Cc3ccc(F)c(Cl)c3)C[C@H]2C1=O | 45.8%
Cn1cccc1C(=O)N[C@H]1CCN2C(=O)N(c3cccc(F)c3)C(=O)[C@@H]2C1 | -10.5%[44.1 µM]
SMILES | Pf Dd2 growth
CCN(CC)C(=O)[C@@H]1CCCN1[C@@H](C(=O)NC)C1CC1 | -0.2%[44.1 µM]
CCC(=O)N1CCN(c2nc3c(s2)CC(C(=O)Nc2ccc(OC)c(F)c2)CC3)CC1 (centres undefined) | -28.9%
Cc1c(F)cccc1NC(=O)N1CCC(N2CC3CC(C2)[C@H]2CCCC(=O)N2C3)CC1 (some centres undefined) | 2.3%
COc1ccc(C(=O)N2CCCn3nc(C)c(-c4ccccc4-c4ccccc4)c32)cn1 | i
COc1ccc2cc(C(=O)N3CCC4(CC3)CC(O)CCO4)[nH]c2c1 (centres undefined) | 5.6%
O=C(N[C@H]1C[C@@H]2C(=O)N[C@H]3CCN(C(=O)c4cccs4)[C@@H]3C(=O)N2C1)C1CCCC1 | i
Cc1ccc(C)c(NC(=O)Cn2cc(S(=O)(=O)Cc3cccc(Cl)c3)c3ccccc32)c1 | 11.3%
CC(NC(=O)c1cccc(Nc2nc3ccccc3n3nnnc23)c1)c1ccccc1 (centres undefined) | 5.4%
Cc1nc(C(C)C)sc1C(=O)N(C)Cc1cc(C2CC2)n[nH]1 | 1.0%
N#Cc1ccc(C(=O)NC2CCN(C(=O)N3CC4CC(C3)[C@H]3CCCC(=O)N3C4)CC2)cc1 (some centres undefined) | i
C[S+](=O)([O-])CCn1ncc2cc(OCC3CCN(C(=O)OC4CCCC4)CC3)ccc21 | -2.7%
CCN(CC)CCNC(=O)c1cn(CCOC)c(=O)c2c1c1ccccc1n2C | 10µM*
NCCCC(=O)N1CCC2(CC1)CN([S+](=O)([O-])c1ccccc1)CCO2 | 11.9%
COc1ccc(OCC(=O)Nc2ccc(Cl)c(-c3nc4ncccc4o3)c2)cc1 | 7.94µM*
Cc1ccc(-n2c(SCC(=O)Nc3ccc4c(c3)OCO4)nc3c([nH]c4ccccc43)c2=O)cc1 | 10µM*
COCCN1C(=O)c2ccccc2C(C(=O)Nc2nc3ccccc3[nH]2)C12CCCCC2 (centres undefined) | 1.78µM*
O=C(Cc1cccc(Cl)c1)N1CCC(Oc2ncccc2C(=O)N2CCCCC2)C1 (centres undefined) | 7.94µM*
Cc1cc(F)ccc1OC1CN(C(=O)c2ccccn2)C1 | -0.3%[44.1 µM]
CC(C)(C)c1ccc(-c2cc(C[C@H]3CNCC[C@H]3CC(=O)N3CCCCC3)no2)cc1 | 5.01µM*
O=C(Nc1ccc(Br)cc1)c1cnc(-c2ccc(F)cc2)nc1-c1ccncc1 | -23.9%
